Laboratory results reported in PubChem BioAssay (NCATS).
Values joined by “and” are separate entries in the source; they are usually repeats but may differ in a detail not shown here. Equal entries are not always repeated. Records with an inconclusive call do not appear. Active and inactive are the calls of the source. Unless noted, calls come from the whole dose curve; as a rule, active = well fitted curve in the direction sought with a large enough effect; inconclusive = small, poorly fitted or top-dose-only effect, or another doubt; inactive = no such curve, though single readings can be large; an effect the other way counts as inactive or inconclusive.

How the values were obtained:
[1] = P-glycoprotein substrates identified in KB-3-1 adenocarcinoma cell line, qHTS therapeutic library screen (AID 1346986);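 note: potency is the fitted concentration of half-maximal effect; potency is for cytotoxicity meaning loss of cell viability; nearly all actives have a fitted effect of over 60% in size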
Procedure, shortened: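 72 h cell-killing screen, 500 cells/well, CellTiter-Glo luminescence. Paired lines KB-3-1/KB-8-5-11; P-gp dependence checked by tariquidar co-treatment and HEK-293 MDR-19 versus empty-vector cells.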

[2] = target: Cytochrome P450 3A4 (Homo sapiens) (UniProt P08684); experiment: qHTS Assay for Activators of Cytochrome P450 3A4 (AID 885); note: nearly all actives have a fitted effect of over 65% in size
Cytochrome P450 3A4 (Homo sapiens), sequence (P08684 whole entry, looked up): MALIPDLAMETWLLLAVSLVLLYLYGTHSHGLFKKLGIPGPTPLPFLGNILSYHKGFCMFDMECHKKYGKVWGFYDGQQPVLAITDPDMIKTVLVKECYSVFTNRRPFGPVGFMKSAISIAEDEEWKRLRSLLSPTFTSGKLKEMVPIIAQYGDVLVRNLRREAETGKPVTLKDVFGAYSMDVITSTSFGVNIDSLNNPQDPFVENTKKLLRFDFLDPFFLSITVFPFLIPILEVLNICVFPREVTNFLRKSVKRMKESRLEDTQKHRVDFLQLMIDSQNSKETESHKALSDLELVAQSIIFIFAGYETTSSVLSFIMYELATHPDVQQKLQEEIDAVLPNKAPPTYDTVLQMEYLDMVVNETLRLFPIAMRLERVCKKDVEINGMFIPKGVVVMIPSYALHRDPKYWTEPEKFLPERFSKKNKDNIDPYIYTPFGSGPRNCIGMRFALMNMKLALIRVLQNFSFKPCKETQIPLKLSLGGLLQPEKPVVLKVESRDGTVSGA
Procedure, shortened: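 Luminescent readout of luciferin formed from 25 uM Luciferin-PPXE (KM level) by 20 nM CYP3A4 in 200 mM KPO4, with 60 min NADPH-driven reaction at room temperature after 10 min compound exposure. Ketoconazole (57 uM) defined 100% inhibition.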

[3] = Counterscreen qHTS for small molecule stabilizers of the endoplasmic reticulum resident proteome: GLuc-NoTag assay (AID 1508627);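 note: 0% = thapsigargin alone and -100% = DMSO vehicle control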
Procedure, shortened: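 Secreted GLuc lacking the SERCaMP modification is measured in SH-SY5Y cells exposed to compound for 19 h and then to thapsigargin (100 nM, 4 h) to deplete ER calcium; hits retested at 11 concentrations, up to 76.6 uM.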

[4] = Confirmatory qHTS for small molecule stabilizers of the endoplasmic reticulum resident proteome: Secreted ER Calcium Modulated Protein (SERCaMP) assay (AID 1508628); note: potency is the fitted concentration of half-maximal effect; nearly all actives have a fitted effect of over 40% in size
Procedure, shortened: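 Reporter secretion upon ER calcium depletion (100 nM thapsigargin, 4 h, 37C) is measured as medium luminescence with coelenterazine, after 16 h compound pretreatment of SH-SY5Y-GLuc-SERCaMP cells; primary at three concentrations up to 38.3 uM, follow-up at 11 (up to 76.6 uM).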

[5] = Cell Viability - BJ (AID 421; calls by dose curve;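 note: potency is the fitted concentration of half-maximal effect; cells exposed to compound for 40 hours at 37 °C before readout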); settings: BJ fibroblast viability, qHTS
Procedure, shortened: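 Cytotoxicity as drop in intracellular ATP (CellTiter-Glo, 20 min RT) after 40 hr compound exposure of BJ fibroblasts at 37 °C. Titrations scaled between DMSO and 100 uM tamoxifen, Hill-fitted for AC50.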

[6] = Cell Viability - Jurkat (AID 426;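 active = dose-dependent loss of cell ATP signal giving a full or clear fitted curve, ranked by lower potency value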;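 note: potency is the fitted concentration of half-maximal effect; cells exposed to compound for 40 hours at 37 °C before ATP read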); settings: qHTS
Procedure, shortened: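 Cells of the human T-cell leukemia line Jurkat (E6-1) are seeded at 5000 per well, treated with compound across a concentration range for 40 hours at 37 °C, then lysed with CellTiter-Glo; luminescence reports ATP.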

[7] = Cell Viability - Hek293 (AID 427;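 active = compounds whose dose-response curve shows a full or clear partial loss of cell viability, called from curve shape rather than a numeric limit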;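 note: potency is the fitted concentration of half-maximal effect; cells exposed to compound for 40 hours at 37 °C before reading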); settings: qHTS
Procedure, shortened: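 Luminescent ATP content (CellTiter-Glo, 20 min at room temperature) was measured after a 40 hr, 37 °C compound exposure of HEK293 cells. AC50 values came from Hill-equation fits of qHTS concentration-response data normalized to DMSO and 100 uM tamoxifen.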

[8] = Cell Viability - HepG2 (AID 433; calls by dose curve;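 note: potency is the fitted concentration of half-maximal effect; potency for ATP loss meaning cytotoxicity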); settings: qHTS
Procedure, shortened: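 Cytotoxicity read as ATP loss (CellTiter-Glo luminescence) after 40 hr compound exposure of HepG2, 1500 cells/well, 37 °C. AC50 by Hill equation; 0% set by DMSO, 100% inhibition by 100 uM tamoxifen.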

[9] = Cell Viability - MRC5 (AID 434; calls by dose curve;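 note: potency is the fitted concentration of half-maximal effect; potency reflects cytotoxicity seen as loss of intracellular ATP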); settings: MRC5 lung fibroblast viability, qHTS
Procedure, shortened: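 Decrease in intracellular ATP, quantified by luciferase light output, reflects compound toxicity toward MRC5 cells exposed for 40 hr in complete culture medium. Concentration-response curves, scaled between DMSO and 100 uM tamoxifen, gave AC50 values.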

[10] = Cell Viability - SK-N-SH (AID 435; calls by dose curve; note: potency is the fitted concentration of half-maximal effect); settings: SK-N-SH neuroblastoma cell viability qHTS
Procedure, shortened: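 qHTS cytotoxicity: CellTiter-Glo ATP luminescence after 40 h compound exposure of human neuroblastoma SK-N-SH cells at 37 °C. AC50 derived by Hill-equation fitting, with DMSO as basal and 100 uM tamoxifen as full inhibition.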

[11] = qHTS assay for small molecule activators of the p53 signaling pathway (AID 651743; active = well fitted activation curve with a large enough effect in the signal ratio, not every such curve was filed as active; the % refers to the signal ratio; note: % of control where 0% means no effect); settings: HCT-116 p53RE-bla, beta-lactamase FRET ratio, 16 h; stronger effect = higher value
Procedure, shortened: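 Agonist-mode quantitative HTS in HCT-116 cells carrying a p53-response-element beta-lactamase reporter; 16 h compound treatment at 37 C, then FRET substrate loading for 2 h at room temperature and fluorescence read.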

[12] = qHTS assay for small molecule disruptors of the mitochondrial membrane potential - 1 hr assay (AID 651754; calls by dose curve; note: potency is the fitted concentration of half-maximal effect; nearly all actives have a fitted effect of over 35% in size)
Procedure, shortened: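 Loss of mitochondrial potential shifts the cationic dye from red mitochondrial aggregates to green cytoplasmic monomers. Cells (HepG2) are treated with compound for 1 hr before a 30 min dye incubation at 37C.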

[13] = qHTS assay for small molecule disruptors of the mitochondrial membrane potential - 5 hr assay (AID 651755; calls by dose curve; note: potency is the fitted concentration of half-maximal effect; nearly all actives have a fitted effect of over 40% in size); settings: JC-1-type ratio dye
Procedure, shortened: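 Seed HepG2 overnight, add compound, incubate 5 hr at 37C and 5% CO2, stain 30 min with Mito-MPS, then measure monomer (490/535 nm) and aggregate (540/590 nm) fluorescence.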

[14] = qHTS assay for environmental chemicals that activate the Aryl hydrocarbon Receptor (AhR) signaling pathway (AID 651777); settings: 1A2-DRE human hepatoma cells, luciferase, 24 h; stronger effect = higher value; note: % of control where 0% means no effect; nearly all actives have a fitted effect of over 15% in size
Procedure, shortened: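 Human hepatoma 1A2-DRE cells, stably carrying a dioxin response element and CYP1A2 promoter driving luciferase, were exposed to compounds for 24 hr at 37 C and 5% CO2. Luciferase signal was then read after 30 min One-Glo at room temperature.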

[15] = qHTS assay for small molecule agonists of the antioxidant response element (ARE) signaling pathway measured by Nrf2-dependant transcriptional activity - cell viability counter screen (AID 720653; active = well fitted curve in the direction sought with a large enough effect in the repeat runs; an effect the other way counts as inactive or inconclusive; note: % is set by controls: 0 for no effect and ±100 for the full control effect); settings: ARE-bla HepG2 viability, CellTiter-Glo ATP luminescence, 16 h; max response: stronger effect = lower value
Procedure, shortened: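 ARE-bla HepG2 cells (2,000/well) rested 5 hrs at 37C/5% CO2, then exposed to compounds in DMSO for 16 hrs. Viability was read in the same wells as intracellular ATP by luminescence, 30 min at room temperature after reagent addition.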

[16] = qHTS assay for cell viability of HEK293 cells (AID 743288); settings: ATP luminescence (CellTiter-Glo), 18 h; max response: stronger effect = lower value; note: % is set by controls: 0 for no effect and ±100 for the full control effect; nearly all actives have a fitted effect of over 50% in size
Procedure, shortened: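 Readout is luciferase-coupled ATP content (CellTiter-Glo luminescence, 30 min room temperature) as a measure of metabolically competent cells. Parental HEK293 cells were plated 5 h or more before compound addition, then treated 18 h at 37 C.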

[17] = test system: ATS189; experiment: qHTS profiling for inhibitors of Plasmodium falciparum proliferation (AID 504749); note: potency is the fitted concentration of half-maximal effect; nearly all actives have a fitted effect of over 60% in size; settings: P. falciparum in erythrocytes, SYBR Green DNA, 72 h; series mostly up to 28.7 µM
Procedure, shortened: (§1)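 Quantitative HTS: compounds pinned into medium, infected erythrocytes added (0.3% parasitemia, 2.5% hematocrit), 72 h culture at 37 C under 5% CO2. Saponin/Triton lysis with SYBR Green I, overnight RT, then fluorescence read.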

[18] = test system: DIV14; experiment: as above; settings: P. falciparum in erythrocytes, SYBR Green DNA, 72 h; series mostly up to 28.7 µM
Procedure, shortened: as §1

[19] = test system: DIV17; experiment: as above; settings: P. falciparum in erythrocytes, SYBR Green DNA, 72 h; series mostly up to 28.7 µM
Procedure, shortened: as §1

[20] = test system: TAB113; experiment: as above; settings: P. falciparum in erythrocytes, SYBR Green DNA, 72 h; series mostly up to 28.7 µM
Procedure, shortened: as §1

COCCNCc1ccc(-c2cc3nccc(Oc4ccc(NC(=S)NC(=O)Cc5ccc(F)cc5)cc4F)c3s2)nc1
active: Potency [1] 23.1 µM

Oc1ccc(Nc2nc(-c3ccc(Cl)cc3)cs2)cc1
inactive: Potency [2] | Potency [3]
active: Potency [4] 2 µM

Nc1ccc(N)c([N+](=O)[O-])c1
inactive: Potency [5] > 92 µM | Potency [6] > 92 µM | Potency [7] > 92 µM | Potency [8] > 92 µM | Potency [9] > 92 µM | Potency [10] > 92 µM | activation [11] -0.975% and -0.0594% | activation [14] 3.75% | max response [15] -19.5% and -28.1% | max response [16] -1.33% and -23.7%
active: Potency [12] 29.8 µM | Potency [13] 29.8 µM

O=C(CC1NCCC[C@H]1O)Cn1cnc2cc(Br)c(Cl)cc2c1=O (stereo not given in full)
active: Potency [17] 4.47 µM | Potency [18] 3.01 µM | Potency [19] 3.38 µM | Potency [20] 2.24 µM
